# Data from the supplement of paper PMC4466140.
# What was measured:
# Assay in all cases: SPOT peptide array binding signal intensity (averaged, normalized) (arbitrary units (background-subtracted, floor 0; scale differs between SH3 domains)); higher = stronger binding of the SH3 domain to the peptide
# AgAbp1 = molecular target: AgAbp1
# In short: (§1)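 The binding signal is the normalized, background-subtracted spot intensity averaged over replicates; its arbitrary units differ between domains. It was obtained by incubating 10 μg/ml GST-fused SH3 domains from four yeast species overnight at 4°C in TBS-based blocking buffer on cellulose membranes with synthetic 15-mer peptides, cysteines replaced by serines, then detecting with anti-GST antibody, HRP anti-mouse secondary and luminol.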
# AgBbc1 = molecular target: AgBbc1
# In short: as §1
# AgBem1-D1 = molecular target: AgBem1-D1
# In short: as §1
# AgBzz1-D1 = molecular target: AgBzz1-D1
# In short: as §1
# AgBzz1-D2 = molecular target: AgBzz1-D2
# In short: as §1
# AgCyk3 = molecular target: AgCyk3
# In short: as §1
# AgFus1 = molecular target: AgFus1
# In short: as §1
# AgHof1 = molecular target: AgHof1
# In short: as §1
# AgHse1 = molecular target: AgHse1
# In short: as §1
# AgLsb1 = molecular target: AgLsb1
# In short: as §1
# AgLsb4 = molecular target: AgLsb4
# In short: as §1
# AgMyo5 = molecular target: AgMyo5
# In short: as §1
# AgNbp2 = molecular target: AgNbp2
# In short: as §1
# AgRvs167 = molecular target: AgRvs167
# In short: as §1
# AgSho1 = molecular target: AgSho1
# In short: as §1
# AgSla1-D1-D2 = molecular target: AgSla1-D1-D2
# In short: as §1
# AgSla1-D3 = molecular target: AgSla1-D3
# In short: as §1
# CaAbp1-D1 = molecular target: CaAbp1-D1
# In short: as §1
# CaAbp1-D2 = molecular target: CaAbp1-D2
# In short: as §1
# CaBbc1 = molecular target: CaBbc1
# In short: as §1
# CaBem1-D1 = molecular target: CaBem1-D1
# In short: as §1
# CaBzz1-D1 = molecular target: CaBzz1-D1
# In short: as §1
# CaBzz1-D2 = molecular target: CaBzz1-D2
# In short: as §1
# CaCyk3 = molecular target: CaCyk3
# In short: as §1
# CaFus1 = molecular target: CaFus1
# In short: as §1
# CaHof1 = molecular target: CaHof1
# In short: as §1
# CaHse1 = molecular target: CaHse1
# In short: as §1
# CaLsb1 = molecular target: CaLsb1
# In short: as §1
# CaLsb4 = molecular target: CaLsb4
# In short: as §1
# CaMyo5 = molecular target: CaMyo5
# In short: as §1
# CaNbp2 = molecular target: CaNbp2
# In short: as §1
# CaRvs167 = molecular target: CaRvs167
# In short: as §1
# CaRvs167-3 = molecular target: CaRvs167-3
# In short: as §1
# CaSho1 = molecular target: CaSho1
# In short: as §1
# CaSla1-D1-D2 = molecular target: CaSla1-D1-D2
# In short: as §1
# CaSla1-D3 = molecular target: CaSla1-D3
# In short: as §1
# ScAbp1 = molecular target: ScAbp1
# In short: as §1
# ScBbc1 = molecular target: ScBbc1
# In short: as §1
# ScBem1-D1 = molecular target: ScBem1-D1
# In short: as §1
# ScBzz1-D1 = molecular target: ScBzz1-D1
# In short: as §1
# ScBzz1-D2 = molecular target: ScBzz1-D2
# In short: as §1
# ScCyk3 = molecular target: ScCyk3
# In short: as §1
# ScFus1 = molecular target: ScFus1
# In short: as §1
# ScHof1 = molecular target: ScHof1
# In short: as §1
# ScHse1 = molecular target: ScHse1
# In short: as §1
# ScLsb1 = molecular target: ScLsb1
# In short: as §1
# ScLsb2 = molecular target: ScLsb2
# In short: as §1
# ScLsb3 = molecular target: ScLsb3
# In short: as §1
# ScLsb4 = molecular target: ScLsb4
# In short: as §1
# ScMyo3 = molecular target: ScMyo3
# In short: as §1
# ScMyo5 = molecular target: ScMyo5
# In short: as §1
# ScNbp2 = molecular target: ScNbp2
# In short: as §1
# ScPex13 = molecular target: ScPex13
# In short: as §1
# ScRvs167 = molecular target: ScRvs167
# In short: as §1
# ScSho1 = molecular target: ScSho1
# In short: as §1
# ScSla1-D1-D2 = molecular target: ScSla1-D1-D2
# In short: as §1
# ScSla1-D3 = molecular target: ScSla1-D3
# In short: as §1
# SpAbp1-D1 = molecular target: SpAbp1-D1
# In short: as §1
# SpBbc1 = molecular target: SpBbc1
# In short: as §1
# SpBzz1-D1 = molecular target: SpBzz1-D1
# In short: as §1
# SpBzz1-D2 = molecular target: SpBzz1-D2
# In short: as §1
# SpCyk3 = molecular target: SpCyk3
# In short: as §1
# SpHof1 = molecular target: SpHof1
# In short: as §1
# SpHof1-2 = molecular target: SpHof1-2
# In short: as §1
# SpHof1-3 = molecular target: SpHof1-3
# In short: as §1
# SpHse1 = molecular target: SpHse1
# In short: as §1
# SpLsb1 = molecular target: SpLsb1
# In short: as §1
# SpLsb4 = molecular target: SpLsb4
# In short: as §1
# SpMyo1 = molecular target: SpMyo1
# In short: as §1
# SpNbp2 = molecular target: SpNbp2
# In short: as §1
# SpPex13 = molecular target: SpPex13
# In short: as §1
# SpRvs167 = molecular target: SpRvs167
# In short: as §1
# SpSla1-D1-D2 = molecular target: SpSla1-D1-D2
# In short: as §1
# SpSla1-D3 = molecular target: SpSla1-D3
# In short: as §1
binder,measurement,setting,value
LRIKRKPVQTFFEFI,SPOT peptide array binding signal intensity,AgAbp1,76
same,SPOT peptide array binding signal intensity,AgBbc1,24.2
same,SPOT peptide array binding signal intensity,AgBem1-D1,212
same,SPOT peptide array binding signal intensity,AgBzz1-D1,109
same,SPOT peptide array binding signal intensity,AgBzz1-D2,42
same,SPOT peptide array binding signal intensity,AgCyk3,4
same,SPOT peptide array binding signal intensity,AgFus1,398
same,SPOT peptide array binding signal intensity,AgHof1,19.5
same,SPOT peptide array binding signal intensity,AgHse1,960
same,SPOT peptide array binding signal intensity,AgLsb1,1
same,SPOT peptide array binding signal intensity,AgLsb4,136
same,SPOT peptide array binding signal intensity,AgMyo5,0.5
same,SPOT peptide array binding signal intensity,AgNbp2,72
same,SPOT peptide array binding signal intensity,AgRvs167,4.33
same,SPOT peptide array binding signal intensity,AgSho1,49
same,SPOT peptide array binding signal intensity,AgSla1-D1-D2,432
same,SPOT peptide array binding signal intensity,AgSla1-D3,10.5
same,SPOT peptide array binding signal intensity,CaAbp1-D1,816
same,SPOT peptide array binding signal intensity,CaAbp1-D2,948
same,SPOT peptide array binding signal intensity,CaBbc1,91.2
same,SPOT peptide array binding signal intensity,CaBem1-D1,16
same,SPOT peptide array binding signal intensity,CaBzz1-D1,107
same,SPOT peptide array binding signal intensity,CaBzz1-D2,59.2
same,SPOT peptide array binding signal intensity,CaCyk3,18
same,SPOT peptide array binding signal intensity,CaFus1,1010
same,SPOT peptide array binding signal intensity,CaHof1,≤ 0
same,SPOT peptide array binding signal intensity,CaHse1,15
same,SPOT peptide array binding signal intensity,CaLsb1,0.5
same,SPOT peptide array binding signal intensity,CaLsb4,59
same,SPOT peptide array binding signal intensity,CaMyo5,14
same,SPOT peptide array binding signal intensity,CaNbp2,468
same,SPOT peptide array binding signal intensity,CaRvs167,16.5
same,SPOT peptide array binding signal intensity,CaRvs167-3,843
same,SPOT peptide array binding signal intensity,CaSho1,1260
same,SPOT peptide array binding signal intensity,CaSla1-D1-D2,37
same,SPOT peptide array binding signal intensity,CaSla1-D3,37
same,SPOT peptide array binding signal intensity,ScAbp1,355
same,SPOT peptide array binding signal intensity,ScBbc1,6.75
same,SPOT peptide array binding signal intensity,ScBem1-D1,57
same,SPOT peptide array binding signal intensity,ScBzz1-D1,39.5
same,SPOT peptide array binding signal intensity,ScBzz1-D2,49.5
same,SPOT peptide array binding signal intensity,ScCyk3,138
same,SPOT peptide array binding signal intensity,ScFus1,651
same,SPOT peptide array binding signal intensity,ScHof1,5.5
same,SPOT peptide array binding signal intensity,ScHse1,1800
same,SPOT peptide array binding signal intensity,ScLsb1,21.2
same,SPOT peptide array binding signal intensity,ScLsb2,5.5
same,SPOT peptide array binding signal intensity,ScLsb3,156
same,SPOT peptide array binding signal intensity,ScLsb4,23
same,SPOT peptide array binding signal intensity,ScMyo3,7
same,SPOT peptide array binding signal intensity,ScMyo5,1.75
same,SPOT peptide array binding signal intensity,ScNbp2,150
same,SPOT peptide array binding signal intensity,ScPex13,18
same,SPOT peptide array binding signal intensity,ScRvs167,24.2
same,SPOT peptide array binding signal intensity,ScSho1,718
same,SPOT peptide array binding signal intensity,ScSla1-D1-D2,220
same,SPOT peptide array binding signal intensity,ScSla1-D3,14
same,SPOT peptide array binding signal intensity,SpAbp1-D1,228
same,SPOT peptide array binding signal intensity,SpBbc1,5
same,SPOT peptide array binding signal intensity,SpBzz1-D1,128
same,SPOT peptide array binding signal intensity,SpBzz1-D2,0.5
same,SPOT peptide array binding signal intensity,SpCyk3,2
same,SPOT peptide array binding signal intensity,SpHof1,436
same,SPOT peptide array binding signal intensity,SpHof1-2,14
same,SPOT peptide array binding signal intensity,SpHof1-3,784
same,SPOT peptide array binding signal intensity,SpHse1,686
same,SPOT peptide array binding signal intensity,SpLsb1,4.25
same,SPOT peptide array binding signal intensity,SpLsb4,100
same,SPOT peptide array binding signal intensity,SpMyo1,4.5
same,SPOT peptide array binding signal intensity,SpNbp2,370
same,SPOT peptide array binding signal intensity,SpPex13,23.5
same,SPOT peptide array binding signal intensity,SpRvs167,32.5
same,SPOT peptide array binding signal intensity,SpSla1-D1-D2,≤ 0
same,SPOT peptide array binding signal intensity,SpSla1-D3,37
